# An excerpt weighted towards active compounds, which were near 5.7% of everything screened.
# DAX1 inh-1: DAX1 (NR0B1) inhibitors on StAR promoter, primary screen, cell-based, luminescence, SF-1 (NR5A1), full-length DAX-1 | HEK293T StAR-luciferase reporter, SF-1/DAX-1 repression relief | inhibition, % at 6.8 µM | 370,000 tested, 1.1% active | AID 652010, 2013;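 active = inhibition above the mean over all tested compounds plus 3 SD, cut at about 3.6% in these data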;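 note: 0% = DAX-1 cells with DMSO and 100% = cells lacking DAX-1 with DMSO; higher inhibition means more luminescence from relief of DAX-1 repression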
# ssDAF12 agonist: S. stercoralis DAF-12 nuclear receptor activators, primary screen, cell-based, luminescence, HEK293, GRIP1 co-expression, lit1-tk-luc; activation, % at 6.8 µM; HEK293 ssDAF-12/GRIP1 lit1-tk-luc reporter; % of 3 µM dafachronic acid response; Nuclear hormone receptor DAF-12 (Strongyloides stercoralis); AID 652126, 2013; 370,000 tested, 1% active;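 active = activation above the mean over all tested compounds plus 3 SD, cut at about 0.9% in these data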;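 note: 0% = DMSO-only wells and 100% = 3 µM delta7-dafachronic acid wells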
# DAX1 inh-2: DAX1 (NR0B1) inhibitors, primary screen, cell-based, HEK293, Gal4-DAX1, luciferase luminescence | Nuclear receptor subfamily 0 group B member 1 (Homo sapiens), P51843 | HEK293 Gal4-DAX1 luciferase reporter | inhibition, % at 6.75 µM | 340,000 tested, 0.99% active | AID 504766, 2011;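 active = inhibition above the mean over all tested compounds plus 3 SD, cut at about 4.2% in these data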;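 note: 0% = DAX1-transfected cells with DMSO and 100% = empty-vector control cells with DMSO; inhibition shows as a rise in luminescence from relieved DAX1 repression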
# Target sequence (P51843 207-470 limits assumed): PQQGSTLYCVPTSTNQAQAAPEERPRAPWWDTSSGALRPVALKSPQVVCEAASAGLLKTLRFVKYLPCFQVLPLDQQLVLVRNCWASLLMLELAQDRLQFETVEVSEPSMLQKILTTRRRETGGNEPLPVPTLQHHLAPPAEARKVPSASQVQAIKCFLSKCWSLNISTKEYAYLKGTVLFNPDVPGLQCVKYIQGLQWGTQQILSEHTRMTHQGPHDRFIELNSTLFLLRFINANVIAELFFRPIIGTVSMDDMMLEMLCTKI
# AHR activator: AHR activators, primary screen, cell-based, luminescence, luciferase reporter, human; activation, % at 5 µM; AID 2796, 2010; 320,000 tested, 2.5% active; Aryl hydrocarbon receptor (Homo sapiens), P35869; AHR-responsive luciferase reporter cells; in the data active = activation above about 47%;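 note: 0% = vehicle wells and 100% = reference agonist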
# hgDAF12 agonist: H. glycines DAF-12 receptor agonists, primary screen, cell-based, luminescence, HEK293, GAL4 fusion, UAS-luciferase | HEK293 GAL4-hgDAF12 UAS-luciferase reporter, agonist luminescence; normalized to butyrate control | Nuclear hormone receptor DAF-12 (Heterodera glycines), GAL4 fusion | 370,000 tested, 1.8% active | activation, % at 6.8 µM;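 active = activation above a cutoff set at the mean of all screened compounds plus 3 SD, cut at about 10% in these data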;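 note: 0% = DMSO wells and 100% = sodium butyrate wells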
# hcDAF12 agonist: H. contortus DAF-12 nuclear receptor activators, primary screen, cell-based, luminescence, HEK293, lit1-tk-luc reporter; HEK293 hcDAF-12 lit1-tk-luc reporter; 0% DMSO, 100% Δ7-dafachronic acid; activation, % at 6.8 µM; 370,000 tested, 1.4% active;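 active = activation above the mean of all tested compounds plus 3 SD, cut at about 5.5% in these data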;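 note: 100% = response to 3 µM Δ7-dafachronic acid high control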
# hgDAF12 ag: H. glycines DAF-12 receptor agonists, confirmation, cell-based, luminescence, HEK293, GAL4-LBD fusion. shares compounds with hgDAF12 agonist. HEK293 GAL4-hgDAF12 luciferase reporter, agonist mode; percent of butyrate response. 3,300 tested, 80% active. activation, % at 6.8 µM;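 active = mean activation over triplicate wells above the hit cutoff derived from the earlier primary screen, cut at about 11% in these data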;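 note: 0% = DMSO low control and 100% = 2 mM sodium butyrate high control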
# LXRb DAF12 ctr: LXR agonists, Gal4 luciferase reporter, confirmation, counter-screen for hgDAF-12 agonist project, cell-based, luminescence, HEK293, H. glycines campaign. 24 h. shares compounds with hgDAF12 agonist. activation, % at 6.8 µM. 3,300 tested, under 10 active;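 active = mean activation of the triplicate above a set limit carried over from the primary screen, none filed active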
# * marks the source's active call; other numbers are inactive results; nt = no result shown.
SMILES,DAX1 inh-1,ssDAF12 agonist,DAX1 inh-2,AHR activator,hgDAF12 agonist,hcDAF12 agonist,hgDAF12 ag,LXRb DAF12 ctr
CCOC(=O)CC[C@@]1(C(=O)OCC)C[C@@H](CC(=O)NCCc2ccccc2OC)C(=O)N2CCCC=C21,-1,-1,nt,nt,-3,-1,nt,nt
Cc1c(C(=O)Nc2nc3ccccc3[nH]2)oc2ccc(Br)cc12,0,0,0,29,4,-1,nt,nt
O=C(Nc1cccc(Cl)c1)c1ccc(OC(=S)N2CCOCC2)cc1,1,-1,-2,1,19*,1,7,0
CC(OC(=O)c1cc(S(=O)(=O)N2CCOCC2)ccc1F)C(=O)NC1CCCC1 (configuration not stated),1,-1,0,0,-2,0,nt,nt
CN(C)/C=C(\C=O)c1onc(-c2ccccc2Cl)c1C#N,0,-1,0,-1,-1,-1,nt,nt
O=C(Nc1ccc(C(O)(C(F)(F)F)C(F)(F)F)cc1)c1ccc(Cl)cc1,nt,-2,nt,nt,14*,-1,4,0
Cc1cccc(S(=O)(=O)Nc2ccc(-c3nc4ccc(C)cc4s3)cc2)c1,4.2*,0,3,17,22*,5,21*,1
COc1ccc(C(=O)O/N=C(\N)c2ccccc2)cc1OC,2,0,5.9*,14,17*,5,12*,1
NS(=O)(=O)c1cccc(NC(=O)c2ccccc2NS(=O)(=O)c2ccc(F)cc2)c1,0,-1,1,-1,-2,0,nt,nt
Cc1cc(C)c2cc(C(=O)N3CCC(C(=O)c4ccc(F)cc4)CC3)[nH]c2c1,-1,-1,-1,6,-2,-2,nt,nt
CCCCN1C(=O)/C(=C/C=C2\SCCN2C)SC1=S,3,0,3,nt,14*,0,10,1
Cc1ccc(NCCC(=O)c2cccs2)cc1C,2,1,1,48*,15*,4,15*,1
Nc1nc2ccccc2n1C(=O)CCc1ccccc1,1,0,5.0*,39,14*,4,18*,1
COc1cccc(-c2nc(=S)c3c(o2)CCCC3)c1,3.7*,0,5.1*,6,13*,2,17*,0
CCOc1ccc2[nH]c3c(N4CCN(C(=O)c5ccco5)CC4)ncnc3c2c1,-1,-1,nt,24,-2,-2,nt,nt
O=C(Nc1ccccc1)c1ccccc1Oc1ccc(C(F)(F)F)cc1[N+](=O)[O-],0,-2,-1,-3,-1,-1,nt,nt
CC(=O)Nc1ccc(OCC[n+]2cccc(C(N)=O)c2)cc1,0,-1,nt,5,20*,-1,0,0
Cc1ccc(C(=O)NCCCc2ccccc2)c(C)c1,3,0,6.8*,4,15*,5,16*,1
O=C(Nc1ccc(OC(F)F)c(Cl)c1)c1ccccn1,4.5*,1.4*,5.2*,-2,14*,4,17*,1
c1ccc2c(-c3c[nH]c4ccccc34)c3ccccc3nc2c1,-2,-2,-2,1,-2,-2,nt,nt
CCn1cc([N+](=O)[O-])c(C(=O)Nc2ccc3c(c2)OCCO3)n1,1,-1,0,6,5,0,nt,nt
